Structures are written as SMILES. In all, about 69,000 compounds went through this assay and about 8,600 (12%) showed an effect of 50% or more. Many of the other results were omitted from the sample, so strong results are more common in it than they were.

This test deals with Plasmodium berghei. Put plainly: Screen against P. berghei liver stage (PbLuc), transformed with Luciferase, at 10uM. The format is functional, HepG2. Particulars: tested at 10 uM.
As to `CCN(CC)C(=O)c1ccc(Cl)c(NC(=O)c2cc(C(C)C)on2)c1`, the INHIBITION is 43%.
In the case of `CS(=O)(=O)c1cncnc1C1CCCN(C(=O)Nc2ccc(F)cc2)C1` (stereo not drawn), the INHIBITION was determined as -18.555%.
`O=C(CN1CCS(=O)(=O)CC1)NC1CCCOc2ccccc21` (stereo not drawn): the INHIBITION is given as 63.6%.
The value for `Cc1cc(C(=O)N2C[C@H]3CCC[C@@]3(CO)C2)c2ccc(F)cc2n1` was 58.6%.
Take `CCCN1CCC(CC(=O)N(C)C(C)c2cncs2)CC1` (stereo not drawn): the INHIBITION worked out at 6.33%.
With `CN(C)S(=O)(=O)N1C[C@H]2CCC[C@@]2(COCC2CC2)C1`, the INHIBITION is 63%.
With `Cc1oncc1C(=O)NCc1ccnc(OCC(F)(F)F)c1`, the INHIBITION is -6.15%.
For `O=C(N1CCOCC1)[C@@]12CCO[C@@H]1CCN(C1CCOCC1)C2`, the INHIBITION came to 38.5%.
Take `NC(=O)Cn1cc(NC(=O)N2CCCCCC2)cn1`: the INHIBITION was 2.5%.
As to `CS(=O)(=O)N1CC[C@@H]2OC(COCC(=O)N3CCCC3)CC[C@@H]21` (stereo partly drawn), the INHIBITION stood at -8.94%.
With `CC(C)n1cc(CN2CCCN(C(=O)COC3CCCC3)CC2)cn1`, the INHIBITION was found to be 45.7%.
Regarding `CCNC(=O)N1CCC(OC)c2ccccc2N(CC(=O)NC)C(=O)C1` (stereo not drawn), the INHIBITION is reported as 35.1%.
For `COc1ccc2cc(C3CN(C(=O)COC(C)C)CCO3)ccc2c1` (stereo not drawn), the INHIBITION was determined as 69.15%.
For `c1cc2c(cc1Cn1cc(C3CCOC3)nn1)CCCO2` (stereo not drawn) the value was 46.7%; for `Cn1cc(N2C(=O)C[C@@H]3[C@@H]2CCN3C(=O)c2ccco2)cn1`, 12.2%; for `NC(=O)N1CC2(CCNCC2)c2cc(Cl)ccc21`, 19.1%.
The value for `CS(=O)(=O)N1C[C@H]2CCC[C@@]2(COCC2CCOCC2)C1` was 5.36%.
For `O=C([C@H]1COC[C@H]2CN(C3CCCC3)C[C@H]21)N1CCCO1` the value was 71.4%; for `O=C([C@H]1COC[C@H]2CN(CC3CCC3)C[C@H]21)N1CCOCC1`, 24.6%; for `O=C(NC1CC1)[C@H]1C[C@H]2OCC[C@H]2N(CC2CCOCC2)C1`, 25.4%.
In the case of `CN(C)CCN(Cc1ccccc1)C(=O)C1=NNC(=O)CC1`, the INHIBITION was 18%.
The value for `Cc1noc(C)c1CNCc1nn(-c2ccccc2)c2c1CCC2` was -0.159%; that for `Cc1cccc(CN2CC[C@@H]3[C@@H]2CCN3Cc2cccs2)n1` was 33.1%.
For `CCn1cnnc1C1CCN(C(=O)c2cc3c(s2)CCOC3)CC1` the value was -9.37%; for `CCCNC(=O)C(C)NC(=O)Nc1ccccc1SC(F)F` (stereo not drawn), 41.5%.
In the case of `CC(C)C(=O)N1CCN(C(=O)N(C)C)CC2(CC(=O)N(C)C2)C1` (stereo not drawn), the INHIBITION is 39.8%.
The value for `CC1(C)CC(CC(=O)N2CC(C)(C)[C@@](C)(O)C2)CC(C)(C)N1` was 70.2%.
For `Cc1ccsc1C(=O)N1C[C@@H]2CN(Cc3ccoc3)CCO[C@@H]2C1` the value was 2.27%.
